In the library only some 2.4% were active in any assay of this set; here they are far more common.
ELG1 DNA repair: blocks ELG1-dependent DNA repair in HEK293T cells; HEK293T ELG1-luciferase reporter, luminescence, 16 h; DNA damage induced by 5-fluorouridine; Potency, µM (doses to about 46.1 µM), for the others: at the highest dose activity change, negative = inhibition, most hits filed as inhibitors; 2.3% of 330,000 active; AID 504467; further: on the % scale 0 is the no-effect control and ±100 the full control effect; nearly all actives have a fitted effect of over 55% in size
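Luminescence from the luciferase reporter, measured 30 min after ONE-Glo reagent at room temperature, was the read-out. Beforehand, 2,000 cells per well were exposed for 16 hr at 37 °C to 5-fluorouridine together with compound or vehicle.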
PKM2 act: increases activity of human pyruvate kinase M2. purified PKM2, Kinase-Glo ATP luminescence, activation; response scale: 0% is enzyme alone, no compound. P14618. Potency, µM (highest dose often 57.5 µM), inactives show top-dose activation, actives largely listed as activators. 0.34% of 260,000 active; further: on the % scale 0 is the no-effect control and ±100 the full control effect; nearly all actives have a fitted effect of over 55% in size
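hPK-M2, >95% pure; 0.1 mM ADP / 0.5 mM PEP final; imidazole pH7.2 buffer w/ 7 mM MgCl2, 50 mM KCl; 1 h RT; Kinase-Glo lum. Intermediate enzyme activity for dual inhibitor/activator qHTS.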
PGK inhibitor: T. brucei PGK inhibition | P07378 | PGK/GAPDH coupled, Kinase-Glo luminescence, 60 min | Potency, µM (titrated, usually from 57.5 µM), for inactives: at the highest dose activity change, negative = inhibition, hits mostly inhibitors | 0.043% of 380,000 active | AID 602233; further: on the % scale 0 is the no-effect control and ±100 the full control effect; nearly all actives have a fitted effect of over 60% in size
Target sequence (P07378 whole entry, looked up): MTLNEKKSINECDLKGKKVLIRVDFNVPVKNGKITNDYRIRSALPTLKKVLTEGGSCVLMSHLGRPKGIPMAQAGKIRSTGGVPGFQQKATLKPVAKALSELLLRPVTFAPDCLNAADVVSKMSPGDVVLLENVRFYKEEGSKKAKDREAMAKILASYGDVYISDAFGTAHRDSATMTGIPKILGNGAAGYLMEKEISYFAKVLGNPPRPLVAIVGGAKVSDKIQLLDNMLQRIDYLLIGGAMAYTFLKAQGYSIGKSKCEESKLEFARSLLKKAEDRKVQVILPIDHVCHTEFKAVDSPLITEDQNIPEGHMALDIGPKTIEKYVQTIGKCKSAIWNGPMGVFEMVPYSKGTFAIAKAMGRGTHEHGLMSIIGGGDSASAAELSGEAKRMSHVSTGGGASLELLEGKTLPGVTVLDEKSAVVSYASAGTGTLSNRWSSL
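Luminescent ATP detection (Kinase-Glo Plus) follows a 60-minute room-temperature incubation, with wells lacking PGK as controls. Buffer: 100 mM TEA (pH 7.6), 5 mM MgCl2, 0.01% Tween-20. Coupling enzyme GAPDH (100 nM final) supplies unstable 1,3-BPG in-well.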
Rango complex inh: Rango-importin beta binding inhibition; Q14974; Rango CFP/YFP FRET sensor + importin beta, 45 min; Potency, µM (doses to about 92.2 µM), for inactives: top-dose inhibition of complex formation; 0.031% of 340,000 active; AID 540263; calls by dose curve;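 further: 0% = DMSO wells and 100% = buffer wells lacking importin beta; nearly all actives have a fitted effect of over 15% in size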
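Inhibition scored from the CFP 486 nm/YFP 530 nm FRET ratio 45 min after adding 0.125 microM importin beta to 50 nM Rango biosensor preincubated 5 min with compound (room temperature, PBS with DTT, Tween-20, BSA). No-importin wells as positive control.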
Tb PFK inh-1: T. brucei PFK enzyme inhibition. O15648. T. brucei PFK, ADP-Glo luminescence. Potency, µM (top dose mostly 57.5 µM), without a hit: at the highest dose activity, negative = inhibition, hits mostly inhibitors. 0.17% of 330,000 active;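 further: 0% = uninhibited 1x PFK enzyme wells and -100% = no-enzyme wells; nearly all actives have a fitted effect of over 60% in size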
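In TEA buffer at pH 8.0 with 5 mM MgCl2, enzyme (1.25 nM) converted F6P (0.5 mM) and ATP (0.1 mM) for 45 min at room temperature. ADP product was read by luciferase luminescence.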
Rango dissoc inh: inhibition of RanGTP-driven Rango-importin beta dissociation; O95149+P62826; Biochemical FRET Rango-importin beta, RanGTP-induced dissociation; Potency, µM (top dose mostly 46.1 µM), inactives show top-dose activity change, negative = inhibition; 0.071% of 340,000 active; calls by dose curve; further: % of control where 0% means no effect; nearly all actives have a fitted effect of over 45% in size
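Recombinant Rango FRET biosensor (EYFP–snurportin 1 IBB–cerulean CFP10) at 0.1 uM premixed with 0.25 uM importin beta in PBS, 1 mM DTT, 0.02% Tween-20, 0.1% BSA. Compound added 5 min; RanGTP-RCC1 (0.6 uM Ran, 2 mM GTP, 0.2 uM RCC1) then triggers release, read at 45 min.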
TbPFK ATP: inhibits T. brucei PFK measured by ATP depletion. Tb PFK enzyme, ATP depletion, Kinase-Glo Plus luminescence. shares compounds with Tb PFK inh-1. 47% of 1,100 active. Potency, µM (highest dose often 57.5 µM), for inactives: top-dose inhibition; calls by dose curve; further: nearly all actives have a fitted effect of over 60% in size
Tb PFK inh-2: validation of T. brucei phosphofructokinase inhibitors. shares compounds with Tb PFK inh-1. purified T. brucei PFK, ADP-Glo luminescence, 45 min. Potency, µM (doses to about 57.5 µM), for inactives: top-dose activity change, negative = inhibition, most hits filed as inhibitors. 41% of 1,100 active;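 further: plate controls were full PFK enzyme control for no effect and no enzyme control for full effect; nearly all actives have a fitted effect of over 60% in size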
Numbers without * were called inactive; i = inactive; ? = inconclusive; . = no result given; [ ] = remark or other dose. Unless noted, the call rests on the fitted dose curve; in most records, active means well fitted curve in the direction sought with a large enough effect; inconclusive means small, poorly fitted or top-dose-only effect, or another doubt; inactive means no such curve, though single readings can be large; an effect the other way counts as inactive or inconclusive. Potency means the concentration at half of the fitted maximal effect.

SMILES | ELG1 DNA repair | PKM2 act | PGK inhibitor | Rango complex inh | Tb PFK inh-1 | Rango dissoc inh | TbPFK ATP | Tb PFK inh-2
N#CC(C#N)=NNc1cccc(Cl)c1 | . | -11% | . | . | . | . | . | .
O=C(OCc1c(-c2ccccc2)ncc2ccccc12)c1ccc(C(F)(F)F)cc1 | ? | . | 8% | -2% | 0% | 4% | . | .
CC(=C\C(=O)O)/C(=C\c1cccc2ccccc12)C(=O)O | ? | -1% | -1% | 0% | ? | -9% | -1% | -1%
Cc1cc2c(N)cccc2nn1 | 19% | 22% | -1% | -1% | 7.6µM* | 17% | 6% | -2%
Cc1cccc2sc(NC(=O)c3cccn(Cc4ccccc4)c3=O)nc12 | . | . | -8% | . | . | . | . | .
Cc1c(Cl)sn(-c2ccc(Cl)cc2)c1=O | ? | -4% | 2% | 1% | 6.7µM* | -1% | 3µM* | 5.4µM*
COCCCNC(=O)c1cc(=O)n(Cc2ccc(Cl)cc2)c2ccccc12 | -17% | 4% | 16% | 4% | 11µM* | -16% | 24µM* | ?
O=Cc1c(NCc2ccc(Cl)cc2)c2ccccc2[nH]c1=O | 1% | -2%[11.5 µM] | 9% | -2% | ? | 17% | . | .
CN1CCN(CC(=O)Nc2ccc([N+](=O)[O-])cc2C(=O)c2ccccc2)CC1 | -3% | 3% | i | -1% | -1% | -8% | . | .
CCOc1ccccc1NC(=O)c1cccn(Cc2ccccc2C)c1=O | . | . | 2% | . | . | . | . | .
CC(C)NC(=O)c1ccc(N2CC3CC(C2)c2cccc(=O)n2C3)c([N+](=O)[O-])c1 (stereo not drawn) | 5% | 0% | -11% | 1% | 3% | -3% | . | .
Cc1nnc(NCCc2ccccc2)[nH]c1=O | -8% | -5% | -9% | 2% | ? | -8% | 24µM* | 27µM*
Cc1ccc(NC(=O)Cn2cc(C(=O)c3ccccc3)c3ccccc32)cc1 | . | . | 16% | . | . | . | . | .
O=C(Oc1ccc2cc(Br)ccc2c1)N1CCCCCC1 | ? | 3% | . | . | 0% | . | . | .
CC(=O)Nc1cccc(NC(=S)Nc2ccc(F)c(Cl)c2)c1 | 2% | -4% | -10% | -1% | 21µM* | -4% | ? | ?
CCOC(=O)N(C)OC(=O)Nc1ccc(Cl)c(Cl)c1 | 4% | 3% | 5% | 1% | 1.5µM* | -14% | 24µM* | ?
c1ccc(-c2ccncc2)cc1 | 10% | . | i | -2% | 2% | 1% | . | .
NC(=O)c1c(-c2cccs2)csc1N | -11% | 1% | 1% | 2% | ? | -6% | -30% | ?
CC(=O)Nc1ccccc1C(=O)OCC(=O)Nc1ncccn1 | ? | 2% | 1% | 3% | 5% | -6% | . | .
O=C(COc1ccccc1F)Nc1ccc(S(=O)(=O)Nc2nccs2)cc1 | 3% | ? | -1% | 2% | 4.8µM* | ? | 2.1µM* | 6µM*
O=C(Nc1cccc(Cl)c1)OCC#CCN1CCCC1 | . | . | -7% | 7% | . | -17% | . | .
Cc1nc2ccccc2c2c1C(=O)N(Cc1cccnc1)C2=O | 17% | 6% | 2% | ? | 1% | 19% | . | .
CSc1nn(-c2ccc(C(=O)OCC(=O)NC(=O)NC(C)C)cc2)c(=S)s1 | ? | -1% | 5% | 0% | -1% | 13% | . | .
O=C(Nc1ccc(F)cc1)Oc1ccc[nH]c1=O | ? | -3% | i | 7% | -10% | 8% | . | .
COc1ccc(NC(=O)c2ccc(NC(=O)c3nc4nccc(C)n4n3)cc2)cc1 | ? | . | -1% | ? | 0% | -14% | . | .
SMILES | ELG1 DNA repair | PKM2 act | PGK inhibitor | Rango complex inh | Tb PFK inh-1 | Rango dissoc inh | TbPFK ATP | Tb PFK inh-2
CCCCn1c(O)c(C(CC)=NCCN2CCOCC2)c(=O)[nH]c1=O | 2% | -19% | -1% | 0% | -4% | -14% | . | .
Cc1cc(/C=C2\C(=O)NC(=O)N(c3ccccc3)C2=O)c(C)n1-c1ccc(C(=O)O)c(Cl)c1 | -2% | 11% | ? | 2% | 20% | -16% | . | .
CCN1CCC(NCC2CCCCC2)CC1 | -10% | -6% | -8% | 1% | 0% | 12% | . | .
Nc1nc(=S)c2[nH]cnc2[nH]1 | 4% | . | -1% | -2% | ? | -7% | ? | ?
N#Cc1cc2c(nc1SCC(=O)Nc1ccc(OC(F)(F)F)cc1)C1CCN2CC1 | . | . | -4% | . | . | . | . | .
O=C(Nc1ccc2c(c1)C(=O)NC2=O)c1ccccc1Cl | 2% | ? | -8% | 1% | ? | -5% | 12µM* | 13µM*
O=C(COc1ccc([N+](=O)[O-])cc1)Nc1ccncc1 | -12% | -1% | 7% | 1% | ? | 2% | ? | ?
Clc1ccc(CSC2=NCCCN2)cc1Cl | -11% | -7% | -4% | 2% | 5.4µM* | 0% | 11µM* | 21µM*
CC1=NOC(=O)/C1=C/c1ccc(N(C)C)cc1 | ? | -16% | -7% | -1% | 15µM* | 6% | ? | 13µM*
Cc1c(Br)c([N+](=O)[O-])nn1CC(=O)Nc1ccc(CC#N)cc1 | 5% | 1% | . | . | ? | . | ? | ?
CCOC(=O)c1c(-c2ccc(OC)cc2)csc1/N=C/C1C(=O)CCCC1=O | -2% | 2% | -7% | ? | ? | ? | 1% | -1%
CCOc1ccc(CN(CCc2ccc3c(c2)OCO3)Cc2cccc(OC)c2)cc1 | . | . | i | . | . | . | . | .
O=C(O)C1OC(Oc2cc3oc(-c4ccccc4)cc(=O)c3c(O)c2O)C(O)C(O)C1O (stereo not drawn) | ? | 6% | -1% | ? | 6.7µM* | -10% | ? | 9.5µM*
COC(=O)C1=C(c2cccc(C#N)c2)C[C@@H]2CC[C@H]1N2C(=O)NCCc1ccccc1 | -3% | . | 3% | 2% | 0% | 12% | . | .
COc1ccc(OCC(=O)N2CCN(Cc3cccc(OC)c3OC)CC2)cc1 | . | . | 2% | . | . | . | . | .
CCN1CCN(C(=O)COc2ccc(S(=O)(=O)N3CCOCC3)cc2Cl)CC1 | 18% | -2% | -1% | 2% | -20% | -2% | . | .

Source: PubChem BioAssay
